From the supplement of paper PMC8975748
Structures can show the parent of a compound that is named as a salt.

test system: Saccharomyces cerevisiae BY4741 SeMeCo community; experiment: z-score of subpopulation abundance vs DMSO median, subpopulation auxotrophic for UM; higher = larger share of this subpopulation than in DMSO controls; conditions: 10 µM; 24 h; SM minimal medium; subpopulation (auxotrophy): UM
Method: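 Fluorescent four-plasmid SeMeCo (self-establishing metabolically cooperating S. cerevisiae BY4741 community; plasmids pH-mRuby2, pL-mWasabi, pU-eCFP, pM-TagRFP657) was grown 24 h in minimal SM medium with each Selleck FDA-approved drug at 10 µM in 384-well plates. Cells were fixed and imaged by high-content confocal microscopy. For each auxotrophic subpopulation (and the prototroph), a z-score gives the deviation from the DMSO vehicle-control population median.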

Compound | z-score of subpopulation abundance
CCOC(=O)Nc1ccc(NCc2ccc(F)cc2)cc1N [Retigabine 2HCl] | -0.52
CC[N+](C)(CC)CCOC(=O)C(O)(c1ccccc1)c1ccccc1 [Methylbenactyzine Bromide] | -0.66
C[C@@H]1CC[C@H]2[C@@H](C)C(=O)O[C@@H]3O[C@@]4(C)CC[C@@H]1[C@]32OO4 [Artemisinin] | -0.66
CC(=O)OCC1=C(C(=O)O)N2C(=O)C(N)C2SC1 (stereo not given) [7-Aminocephalosporanic acid] | 0
COc1ccc(C(CN(C)C)C2(O)CCCCC2)cc1 (stereo not given) [Venlafaxine] | 0.35
CC(C)(O)C(Cl)(Cl)Cl [Chlorobutanol] | 0.14
C[CH2][Hg][S]c1ccccc1C(=O)[O-].[Na+] [Thimerosal] | 6.06
C[N+]1(C)[C@@H]2C[C@@H](OC(=O)[C@H](CO)c3ccccc3)C[C@H]1[C@@H]1O[C@@H]12 [Methscopolamine] | 1.32
C[N+](C)(C)CCCCCCCCCC[N+](C)(C)C [Decamethonium Bromide] | 0.35
CN1c2ccccc2C(NCCCCCCC(=O)O)c2ccc(Cl)cc2S1(=O)=O (stereo not given) [Tianeptine sodium] | 0.21
O=[N+]([O-])C(Br)(CO)CO [Bronopol] | -0.1
NC(=O)CN1CCCC1=O [Piracetam] | 0.74
CCN1CC2(OC(=O)c3ccccc3NC(C)=O)CCC(OC)C34C1C(CC23)C1(O)CC(OC)C2CC4C1(O)C2OC (stereo not given) [Lappaconitine] | 0.23
N#Cc1nn(-c2c(Cl)cc(C(F)(F)F)cc2Cl)c(N)c1[S+]([O-])C(F)(F)F (stereo not given) [Fipronil] | -0.68
Nc1ccncc1 [4-Aminopyridine] | -0.05
CCCN1C[C@H](CSC)C[C@@H]2c3cccc4[nH]cc(c34)C[C@H]21 [Pergolide Mesylate] | -0.77
Cc1cc(O)ccc1Cl [Chlorocresol] | -0.48
O=C(O[C@H]1C[C@H]2CC[C@@H](C1)[N+]21CCCC1)C(O)(c1ccccc1)c1ccccc1 [Trospium chloride] | -0.43
CC(C)=CCOc1c2occc2cc2ccc(=O)oc12 [Imperatorin] | 0.52
CN1C(=O)COc2c(C(=O)NC3CN4CCC3CC4)cc(Cl)cc21 (stereo not given) [Azasetron HCl] | 0.66

Compound | z-score of subpopulation abundance
CN1[C@@H]2CC[C@H]1C[C@@H](OC(=O)C(CO)c1ccccc1)C2 (stereo not given in full) [Atropine sulfate monohydrate] | 0.69
COc1ccc2c(c1)[C@]13CCCC[C@@H]1[C@H](C2)N(C)CC3 [Dextromethorphan hydrobromide hydrate] | -0.52
CCN(C)C(=O)Oc1cccc([C@H](C)N(C)C)c1 [Rivastigmine Tartrate] | -0.84
COc1cc2c(cc1OC)C1CC(=O)C(CC(C)C)CN1CC2 (stereo not given) [Tetrabenazine (Xenazine)] | -0.68
Oc1cccc2cccnc12 [8-Hydroxyquinoline] | -1.16
CC(=O)O[C@H]1C[C@@H]2CC[C@@H]3[C@H](CC[C@@]4(C)[C@H]3C[C@H]([N+]3(C)CCCCC3)[C@@H]4OC(C)=O)[C@@]2(C)C[C@@H]1[N+]1(C)CCCCC1 [Pancuronium dibromide] | -0.06
C=CCN1C[C@H](C(=O)N(CCCN(C)C)C(=O)NCC)C[C@@H]2c3cccc4[nH]cc(c34)C[C@H]21 [Cabergoline] | -0.17
Oc1cc(Cl)ccc1Oc1ccc(Cl)cc1Cl [Triclosan] | -2.84
Cc1cc(C(C#N)c2ccc(Cl)cc2)c(Cl)cc1NC(=O)c1cc(I)cc(I)c1O (stereo not given) [Closantel] | -0.03
C#C[C@]1(O)C=C[C@H]2[C@@H]3CCC4=CC(=O)CC[C@@H]4[C@H]3CC[C@@]21CC [Gestodene] | -1.14
CC[C@H]1CN2CC[C@]3(C(=O)Nc4ccccc43)[C@@H]2C[C@@H]1/C(=C\OC)C(=O)OC [Rhynchophylline] | 1.19
O=C(O[C@H]1C[N+]2(CCCOc3ccccc3)CCC1CC2)C(O)(c1cccs1)c1cccs1 [Aclidinium Bromide] | 0.73
CN[C@@H]1[C@@H](O)[C@@H](O[C@@H]2[C@@H](O)[C@H](O[C@H]3O[C@H]([C@@H](C)O)[C@@H](O)[C@H](O)[C@H]3N)[C@@H](N)C[C@H]2N)OC[C@]1(C)O [Geneticin (G418 Sulfate)] | -0.56
CN[C@@H]1[C@@H](O)[C@@H](O[C@@H]2[C@@H](O)[C@H](O[C@H]3O[C@H](CN)CC[C@H]3N)[C@@H](N)C[C@H]2N)OC[C@]1(C)O.CN[C@@H]1[C@@H](O)[C@@H](O[C@@H]2[C@@H](O)[C@H](O[C@H]3O[C@H]([C@@H](C)N)CC[C@H]3N)[C@@H](N)C[C@H]2N)OC[C@]1(C)O.CN[C@@H]1[C@@H](O)[C@@H](O[C@@H]2[C@@H](O)[C@H](O[C@H]3O[C@H]([C@@H](C)NC)CC[C@H]3N)[C@@H](N)C[C@H]2N)OC[C@]1(C)O [Gentamicin Sulfate] | -0.75
C[C@H]1O[C@H](O[C@H]2[C@H](O)[C@@H](O)[C@@H](O)[C@H](O)[C@@H]2O)[C@@H](N)C[C@@H]1NC(=N)C(=O)O [Kasugamycin hydrochloride] | -0.17
O=c1cccc2n1C[C@@H]1CNC[C@H]2C1 [Cytisine] | -0.6
N[C@@H]1C[C@H]1c1ccccc1 [Tranylcypromine (2-PCPA) HCl] | -0.34
COc1ccc2[nH]cc(CCN)c2c1 [5-Methoxytryptamine] | 1.16
COC(=O)C1=CCCN(C)C1 [Arecoline HBr] | 0.61
C=C(C)[C@H]1Cc2c(ccc3c2O[C@@H]2COc4cc(OC)c(OC)cc4[C@@H]2C3=O)O1 [Rotenone (Barbasco)] | 0.29
